High-throughput results from PubChem.
Fluor 339 460 – intrinsic fluorescence of library compounds, ex339/em460 – biochemical, MLSMR library, data from DPM-DC assay, artefact control, profiling panel. compound autofluorescence, ex339/em460 nm, NADH buffer; hits give high values; 1 = no-compound wells, NADH background. fluorescence fold increase at 10 µM. 65,000 compounds, 5.5% hits;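 active means at 10 µM, mean starting fluorescence two-fold or more over control wells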;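 further: signal is the first read of a kinetic run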
NADH enzymes – blocks coupling enzymes of NAD/NADH assays. coupled PK/LDH NADH assays, four targets. IC50, µM (top dose mostly 10 µM). 65,000 compounds, 0.02% hits;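 active means single-dose screening hits from any of four coupled enzyme assays that gave an IC50 when retested across doses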;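 further: the DPM-DC format reads NADH fluorescence rather than 340 nm absorbance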
Abs 340nm – compound absorbs light at 340 nm; compound absorbance at 340 nm, fold over control; fold change at 10 µM; 65,000 tested, under 10 active;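 active means at 10 µM dose, initial 340 nm absorbance at least 2 fold that of control wells; inactive means change under 2 fold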;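 further: initial absorbance extrapolated from kinetic A340 decline of NADH oxidation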
Spn MK inh – S. pneumoniae mevalonate kinase inhibition; inhibition, % at 10 µM; 65,000 compounds, 0.48% hits; purified MK, PK/LDH-coupled NADH absorbance 340 nm; AID 555;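 active means ranked among the strongest by inhibition in the single 10 µM screen, a fixed top-ranked set picked for dose follow-up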
PMK inhibit – blocks S. pneumoniae phosphomevalonate kinase; purified PMK, PK/LDH-coupled NADH absorbance 340 nm; 65,000 compounds, 0.49% hits; inhibition, % at 10 µM;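 active means top-ranked compounds by inhibition in the single 10 µM screen, taking a fixed number of the strongest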
Spn DPM-DC inh – S. pneumoniae DPM-DC inhibition; purified DPM-DC, PK/LDH coupled NADH fluorescence; calls only at 10 µM; 65,000 compounds, 0.49% hits; AID 556;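 active means the 320 compounds with the highest percent inhibition in the single-dose primary screen, excluding strongly autofluorescent ones, cut at about 32% in these data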;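 further: kinetic rate of NADH fluorescence loss reporting ADP formed by the decarboxylase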
Large screens that a line does not name were inactive. Sampled rows, rich in hits. Any-hit rate of the full collection: about 6.3%.

COC(=O)C1=CN(C2CC2)C=C(C(=O)OC)C1c1ccc(C(=O)OC)cc1	Fluor 339 460 2.1 (not shown: Spn DPM-DC inh)
COC(=O)c1ccc(CSc2ncnc3c2sc2nc(N4CCOCC4)c4c(c23)CCCC4)o1	Fluor 339 460 2.11 (not shown: Spn DPM-DC inh)
Cc1c2c(nc3c(C(=O)NC4CCCCC4C)cnn13)CCCC2 (stereo not given)	Fluor 339 460 4.4, PMK inhibit 29 (not shown: Spn DPM-DC inh)
C=CCNc1nc(N2CCOCC2)c(C#N)c2c1CN(C)CC2	none
CN(C)c1oc(COc2ccc(F)cc2)nc1C#N	none
CCCc1cc(=O)oc2c(CN3CCN(C)CC3)c(O)c(Cl)cc12	Fluor 339 460 2.3 (not shown: Spn DPM-DC inh)
O=C(O)CNCC1COc2ccccc2O1 (stereo not given)	none
CCSc1nc(-c2cccs2)nc2c1c(=O)n(C)c(=O)n2C	none
OCCOCCn1c2ccccc2c2ccccc21	none
CCOC(=O)C1CCCN(C(=O)CN2CCN(Cc3ccc(Cl)cc3)C2=O)C1 (stereo not given)	none
CCOC(=O)c1ccccc1NCN1C(=O)CSC1=O	Fluor 339 460 2.2, PMK inhibit 29 (not shown: Spn DPM-DC inh)
Cc1cc(C)c2c(N)c(C(=O)Nc3nccs3)sc2n1	Fluor 339 460 2.15 (not shown: Spn DPM-DC inh)
COC(=O)C(O)(CC(=O)Nc1cccc(SC)c1)C(F)(F)F (stereo not given)	none
O=C(NC1CCCCC1)/C(=N\O)c1ccccn1	none
CCCc1cc2c(=O)c(-c3ccccn3)c(C)oc2cc1O	Fluor 339 460 2.1 (not shown: Spn DPM-DC inh)
O=C(c1coc2ccccc2c1=O)N1CCN(c2cccc(C(F)(F)F)c2)CC1	none
COc1ccc(C2C(C#N)=C(N)Oc3n[nH]c(C)c32)cc1Cn1nnc2ccccc21 (stereo not given)	none
CCN1CCN(Cc2c(O)c(Cl)cc3c(C)cc(=O)oc23)CC1	Fluor 339 460 2.2 (not shown: Spn DPM-DC inh)
Cc1ccc(N(C(=O)Cn2nnc3ccccc32)C(C(=O)NC2CCCCC2)c2cn(C)nc2C)cc1 (stereo not given)	none
CCc1ccc(S(=O)(=O)NCCc2cn3ccsc3n2)s1	none
c1ccc(-n2nnnc2SCc2cn3cccnc3n2)cc1	Fluor 339 460 5 (not shown: Spn DPM-DC inh)
COC(=O)c1ccc2c(c1)N(Cc1nc(-c3ccc(Cl)cc3)oc1C)C(=O)C1CCCN21 (stereo not given)	Fluor 339 460 3.74
CCCCn1c(NC(C)=O)c(C#N)c2nc3ccccc3nc21	Fluor 339 460 3.83 (not shown: Spn DPM-DC inh)
Cc1ccnc(N2CCC(C(=O)Nc3ccc(Oc4ccccc4)cc3)CC2)n1	PMK inhibit 29
CC(=O)COc1ccc2c3c(c(=O)oc2c1C)CCCCC3	Fluor 339 460 3.8 (not shown: Spn DPM-DC inh)
COc1cccc2[nH]c3c(=O)n(CCN(C)C)cnc3c12	Fluor 339 460 3.76 (not shown: Spn DPM-DC inh)
COCCNc1cc(C)nc2c3c(C)cc(C)nc3nn12	Fluor 339 460 3.8 (not shown: Spn DPM-DC inh)
N#Cc1c(N)nc(N2CCCC2)c(C#N)c1-c1ccc(Cl)cc1	none
O=C1CCCc2nc(N3CCc4ccccc43)ncc21	none
O=C1CN(C(=O)COC(=O)c2ccccc2NC(=O)c2ccco2)c2ccccc2N1	none
COc1ccc(-n2cnc3c(cnn3CCC#N)c2=N)cc1	none
CC(=O)Nc1cc2nn(-c3ccccc3)nc2cc1Cl	Fluor 339 460 2.3 (not shown: Spn DPM-DC inh)
CC(NC(=O)NCc1cccnc1)(C(F)(F)F)C(F)(F)F	none
Cc1cccn2c(=O)c3cc(C(=O)NCc4cccnc4)c(=N)n(C(C)C)c3nc12	Fluor 339 460 3.7 (not shown: Spn DPM-DC inh)
CC(C)(C)NS(=O)(=O)c1ccc(NS(=O)(=O)c2ccc(F)cc2)cc1	PMK inhibit 26
CN(C)C(=O)N1CCC(C(=O)NCC2CCCO2)CC1 (stereo not given)	none
O=C(Nc1ccc2oc(=O)ccc2c1)c1ccco1	Fluor 339 460 2.8
CCOC(=O)Cc1csc(NC(=O)CSc2ncnc3c2cnn3-c2ccc(OC)cc2)n1	Fluor 339 460 2.5
CCC(C)(C)n1nnnc1C(c1cc2cc(C)ccc2[nH]c1=O)N1CCCC1 (stereo not given)	none
O=C(CCn1c(=S)[nH]c2ccccc2c1=O)N1CCOCC1	none
O=C(COc1ccccc1)NCCc1cn2ccsc2n1	none
CCCCOc1ccc(OCCNS(=O)(=O)N(C)C)cc1	none
CCOC(=O)c1nn(-c2ccc3c(c2)OCO3)cc1O	Fluor 339 460 2.1 (not shown: Spn DPM-DC inh)
